Each compound was assayed on Pseudomonas aeruginosa PA14 dppA1-A5 penta mutant + pBBR5.DppA1 (PA14_58350) (assay: respiration area under curve with compound as sole nitrogen source, 24 h (OmniLog AUC (arbitrary units)); higher = more respiration / better utilisation as nitrogen source, active = 2000 or more).
Experimental: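 Biolog Phenotype MicroArray plates PM6-PM8: each di/tripeptide is the sole nitrogen source. Tetrazolium reduction was read in the OmniLog for 24 h at 37°C and summarised as area under the respiration curve (arbitrary units). Values below 2000 count as no respiration. Strain is the SBP penta mutant complemented with DppA1 on a plasmid under its native promoter. Lys/His/Cys peptides are excluded.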

Respiration area under curve, active:
NC(CO)C(=O)NC(CCC(=O)O)C(=O)O (stereo not given) (plate: PM8) 3950, CC[C@H](C)[C@H](N)C(=O)N[C@@H](CC(C)C)C(=O)O (plate: PM8) 4900, CC(C)[C@H](N)C(=O)N[C@@H](CC(N)=O)C(=O)O (plate: PM7) 10400, O=C(O)[C@H](Cc1ccccc1)NC(=O)[C@@H]1CCCN1 (plate: PM7) 6240

Respiration area under curve, inactive:
CC(C)[C@H](NC(=O)[C@@H](N)Cc1c[nH]c2ccccc12)C(=O)O (plate: PM8) 1060, CC[C@H](C)[C@H](N)C(=O)N[C@@H](Cc1ccccc1)C(=O)O (plate: PM6) 1500

What follows are compounds tested on Pseudomonas aeruginosa PA14 wild type in the same assay as above.
Experimental: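 Biolog Phenotype MicroArray plates PM6-PM8: each di/tripeptide is the sole nitrogen source (IF-0 medium with succinate/ferric citrate and dye mix A). Tetrazolium reduction was read in the OmniLog every 15 min for 24 h at 37°C and summarised as area under the respiration curve (arbitrary units). The paper counts values below 2000 as no respiration and above 8000 as solid respiration. Replicate datasets are averaged.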

Respiration area under curve, inactive:
CC(C)C[C@@H](N)C(=O)N[C@@H](Cc1ccc(O)cc1)C(=O)O (plate: PM8) 36.8, CC(C)C[C@H](NC(=O)CN)C(=O)O (plate: PM6) 1880

Respiration area under curve, active:
CC(C)[C@H](N)C(=O)N[C@@H](CC(=O)O)C(=O)O (plate: PM7) 8160, CC(C)C[C@H](N)C(=O)N[C@@H](C)C(=O)O (plate: PM6) 9330, CC(C)C[C@H](N)C(=O)NCC(=O)O (plate: PM6) 8220, N[C@@H](Cc1ccccc1)C(=O)NCC(=O)O (plate: PM7) 7630, NC(CO)C(=O)NC(CCC(=O)O)C(=O)O (stereo not given) (plate: PM8) 5470, C[C@H](NC(=O)CCN)C(=O)O (plate: PM8) 6440, C[C@H](N)C(=O)N[C@@H](Cc1ccccc1)C(=O)O (plate: PM6) 7710

Source: the supplement of paper PMC4206461
